Measurements as given in the supplement of paper PMC6763611.

Tested on: Plasmodium falciparum NF54
Assay: growth inhibition relative to untreated control; higher = more inhibition
Conditions: 72 h
In short: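 P. falciparum NF54 ring stages (1% hematocrit, 1% parasitemia, 100 μL/well in 96-well half-area dark plates) were exposed for 72 h at 37 °C to single 5 μM or 1 μM doses of Pathogen Box compounds. The medium was minimal RPMI or minimal RPMI plus chorismate end-products (2.2 μM folate, 7.3 μM pABA, 7.3 μM pHBA, 111 μM tyrosine, 90 μM phenylalanine, tryptophan). Growth inhibition was read by SYBR Green, normalised to untreated controls, with uninfected erythrocytes as background.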

[1] = 1 µM, MM + chorismate end-products (CM screening medium)
[2] = 5 µM, MM + chorismate end-products (CM screening medium)

| SMILES | growth inhibition [1] [%] | growth inhibition (1 µM, minimal medium (MM)) [%] | growth inhibition [2] [%] | growth inhibition (5 µM, minimal medium (MM)) [%] |
| --- | --- | --- | --- | --- |
| CCC(=O)Nc1ccccc1C(=O)Nc1ccccn1 | < 0 | < 0 | < 0 | < 0 |
| CC(=O)N(CCN(C(=O)c1ccc(F)cc1)c1ccccc1)c1ccccc1 | < 0 | < 0 | 20.2 | < 0 |
| CCCS(=O)(=O)N1CCC(CO)(Cc2ccccc2C(F)(F)F)CC1 | 46.8 | 69.6 | 99.7 | 87.9 |
| COC(=O)Nc1nc2cc(C(=O)c3ccccc3)ccc2[nH]1 | 12 | < 0 | 5.63 | < 0 |
| CN1CCN(S(=O)(=O)c2ccc(-c3ccc4c(Nc5ccc6nn[nH]c6c5)ccnc4c3)cc2)CC1 | 89.7 | > 100 | 92.9 | 95.1 |
| c1csc(-c2cnc3sc(NCC4CCOCC4)nn23)c1 | 60.9 | 68.8 | > 100 | 95 |
| O=C(NCc1cc(Cl)cc(Cl)c1)c1c(C(F)(F)F)nc2ccccn12 | 2.45 | 10.6 | 31.8 | 9.63 |
| CC1CC1C(=O)NC1CCN(CC2(c3ccccc3)CCCCC2)CC1 (centres undefined) | 96.1 | 94.5 | 90.8 | 92 |
| Oc1c(I)cc(I)c2cccnc12 | 39.4 | 9.57 | < 0 | < 0 |
| COc1cccc(-n2nnnc2S(=O)(=O)Cc2ccccc2)c1 | 13.8 | 3.94 | 65.6 | < 0 |
| CC(C)(C)n1nc(Cc2cccc3ccccc23)c2c(N)ncnc21 | < 0 | 18.3 | 39.5 | 29.5 |
| Cc1cccc(NC(=O)c2cc(S(=O)(=O)N(C)c3ccc(F)cc3)ccc2Cl)n1 | 86.6 | 82.9 | 87.9 | 91.5 |
| Clc1cccc(CO[C@H]2CCc3ccccc3[C@@H]2n2ccnn2)c1 | 7.57 | < 0 | < 0 | 15.4 |
| COc1ccc(C(=N)N)cc1-c1cn(-c2ccc(C(=N)N)cc2)nn1 | 65.6 | 53.6 | 47.8 | 39.2 |
| O=C(CCC1CCCCC1)Nc1cccc(-c2nnc(-c3ccco3)o2)c1 | 14.2 | 9.19 | < 0 | < 0 |
| O=C(NCCN1CCCC1)c1cc(NCCN2CCOCC2)nc2ccc(Cl)cc12 | 97.7 | 97.2 | 92.2 | 96.8 |
| NCCC(O)C(=O)N[C@@H]1C[C@H](N)[C@@H](OC2O[C@H](CN)[C@@H](O)[C@H](O)[C@H]2O)[C@H](O)C1OC1O[C@H](CO)[C@@H](O)[C@H](N)[C@H]1O (some centres undefined) | 46 | 17.2 | < 0 | < 0 |
| O=C(Nc1ccc2c(c1)B(O)OC2)c1ccccc1C(F)(F)F | 69.1 | 67.8 | 74.6 | 87 |

| SMILES | growth inhibition [1] [%] | growth inhibition (1 µM, minimal medium (MM)) [%] | growth inhibition [2] [%] | growth inhibition (5 µM, minimal medium (MM)) [%] |
| --- | --- | --- | --- | --- |
| CCc1c(C)nc(-n2nc(C)cc2NC(=O)c2ccccc2SC)[nH]c1=O | 72.1 | 60.2 | 86.1 | 79.9 |
| Cc1nnc(NCc2cccc(Cl)c2)c2ccccc12 | 37.2 | 4.12 | 4.67 | < 0 |
| O=C(OCc1ccccc1)N1CCC(c2cc(-c3ccncc3)c(-c3ccc(F)cc3)[nH]2)CC1 | 62.4 | 62.7 | 98.3 | 64.2 |
| O=C(Nc1nnc(S)s1)c1cc(Br)ccc1Cl | 31.8 | 9.59 | < 0 | < 0 |
| Cc1noc(C)c1COc1cccc(C(=O)N=c2[nH]cccc2C)c1 | < 0 | < 0 | < 0 | < 0 |
| O=C(NC1CC1)c1ccc(CSCc2ccccc2Cl)o1 | 59.9 | > 100 | > 100 | 90.8 |
| CC(=O)NC[C@@H]1CN(c2ccc(N3CCOCC3)c(F)c2)C(=O)O1 | 18.8 | 11.7 | < 0 | < 0 |
| COc1ccc(N(CCc2cccc(C)n2)C(=O)C2CCCCC2)cc1 | 4.48 | 36.2 | 4.56 | 9.01 |
| c1ccc(C[C@@H]2CN(c3nccc(Oc4ccc(-n5ccnc5)cc4)n3)CCN2)cc1 | 98.3 | 97.5 | 95.3 | 95.3 |
| O=C(Nc1ccnc(-c2cccnc2)n1)c1cc(C(F)(F)F)cc(C(F)(F)F)c1 | 13.6 | 20.9 | 93.8 | 86.6 |
| Nc1nccc2ccc(Oc3ccncc3)cc12 | 73.9 | 64 | 68.2 | 60.1 |
| CCc1ccc(S(=O)(=O)Nc2cc(CN3CCN(CCC(C)C)CC3)ccc2C)cc1 | 31.6 | 4.88 | 64.6 | 13.6 |
| c1ccc2c(c1)CN(CC1CC1)CC1(CCN(Cc3c[nH]c4cnccc34)CC1)O2 | 99 | 97.8 | 93.1 | 87.4 |
| CC(C)/N=c1\cc2n(-c3ccc(Cl)cc3)c3ccccc3nc-2cc1Nc1ccc(Cl)cc1 | 91.5 | 89.1 | 90 | 94.1 |
| COCC(C)NC(=O)CSc1ncnc2sc(-c3ccccc3)cc12 (centres undefined) | 11.3 | < 0 | < 0 | < 0 |
| CC(C)(C)OC(=O)N1CCN(c2cc(-c3ccc(Oc4ccccc4)cc3)n[nH]2)CC1 | < 0 | 18 | 64.8 | 16.8 |
| COc1cncc(-c2cncc(N3CCN(c4ccncc4)CC3)n2)c1 | > 100 | > 100 | 97.4 | 89.1 |
| CC(C)(C)[C@H]1CC[C@H](CC2=C(O)C(=O)c3ccccc3C2=O)CC1 | 97.5 | 95.2 | 94.8 | 93.4 |
